Compounds with a hit are over-represented: about 3.6% of the library has one in this group of screens.
AmpC inh detg: inhibitors of E. coli AmpC beta-lactamase with detergent; P00811; AmpC hydrolysis of nitrocefin, absorbance 480 nm, 0.01% Triton; Potency, µM (highest dose often 114 µM), hits mostly inhibitors; 0.041% of 370,000 active; AID 485294; further: nearly all actives have a fitted effect of over 25% in size
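20 mM phosphate pH 7.0 + 0.01% (detergent screen) or 0.0001% Triton X-100; 5.3 nM AmpC reagent; cpd preinc 15 min RT; nitrocefin (800 uM stock) to start; A480 q20 s × 4 min; Activity was normalised to no-enzyme and no-compound control wells.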
Sm TGR inh: blocks Schistosoma mansoni thioredoxin glutathione reductase; Q962Y6; purified TGR, DTNB reduction, TNB absorbance 405 nm; Potency, µM (series often up to 114 µM), hits mostly inhibitors; 3% of 360,000 active; AID 485364; further: nearly all actives have a fitted effect of over 60% in size
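Kinetic colorimetric format: TGR-catalysed, NADPH-driven DTNB reduction monitored via TNB absorbance. Enzyme dispensed at 20 nM; compound exposure 15 min at room temperature before reaction start.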
Giardia FBPA inh: blocks Giardia fructose-bisphosphate aldolase activity | A8B2U2 | purified Giardia FBPA | Potency, µM (titrated, usually from 59.6 µM), most hits filed as inhibitors | 0.71% of 290,000 active; further: nearly all actives have a fitted effect of over 55% in size
Target sequence (A8B2U2 whole entry, looked up): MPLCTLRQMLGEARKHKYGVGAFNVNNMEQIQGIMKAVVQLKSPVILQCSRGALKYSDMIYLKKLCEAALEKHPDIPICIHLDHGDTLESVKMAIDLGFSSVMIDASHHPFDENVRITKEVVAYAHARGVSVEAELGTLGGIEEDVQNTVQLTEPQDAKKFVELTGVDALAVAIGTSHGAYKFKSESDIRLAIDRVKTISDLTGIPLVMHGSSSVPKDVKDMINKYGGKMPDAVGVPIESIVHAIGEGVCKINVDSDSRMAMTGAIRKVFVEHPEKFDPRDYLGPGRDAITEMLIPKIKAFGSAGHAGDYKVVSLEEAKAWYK
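Giardia FBPA (40 nM reagent) was preincubated 10 min at RT with compound (up to 57.5 uM final), then substrate plus GAPDH/TPI/NAD/arsenate coupling system with diaphorase/resazurin was added; resorufin fluorescence (525/598 nm) was read after 20 min.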
AmpC no deterg: inhibitors of E. coli AmpC beta-lactamase without detergent; 0.52% of 330,000 active; AmpC nitrocefin hydrolysis, absorbance 480 nm, 0.0001% Triton; Potency, µM (doses to about 57.1 µM), actives largely listed as inhibitors; P00811; further: nearly all actives have a fitted effect of over 20% in size
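20 mM phosphate pH 7.0 + 0.01% (detergent screen) or 0.0001% Triton X-100; 5.3 nM AmpC reagent; cpd preinc 15 min RT; nitrocefin (800 uM stock) to start; A480 q20 s × 4 min; Activity was normalised to no-enzyme and no-compound control wells.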
Of the large screens only hits and unclear results are named; the others gave an inactive call. The call rests on the fitted dose curve; in most records, active means well fitted curve in the direction sought with a large enough effect; inconclusive means small, poorly fitted or top-dose-only effect, or another doubt; inactive means no such curve, though single readings can be large; an effect the other way counts as inactive or inconclusive.

CN(C)S(=O)(=O)c1cc(NC(=O)CN2CCN(c3ccc(O)cc3)CC2)ccc1Cl	Sm TGR inh 79µM, Giardia FBPA inh inconclusive
COc1cc(CN2CCCC(C(=O)c3sccc3C)C2)cc(OC)c1O (stereo unspecified)	Sm TGR inh 16µM, Giardia FBPA inh inconclusive
CCc1ccc(NC(=O)CC2C(=O)N(c3cccc(OC)c3)C(=O)N2C2CCCC2)cc1 (stereo unspecified)	none (no result: Giardia FBPA inh, AmpC no deterg)
Cc1cccc(C)c1N1C(=O)CC(N2CCSCC2)C1=O (stereo unspecified)	Sm TGR inh 44.7µM
COc1cc(NC(=O)CN(C)S(=O)(=O)c2ccc(-c3ccc(=O)[nH]n3)s2)cc(OC)c1	Sm TGR inh 32µM
CCCCn1c(/C=C/c2ccco2)nc2ccccc21	Sm TGR inh 10µM
CSc1cccc(NC(=S)N2CCC(c3ccccc3)C2)c1 (stereo unspecified)	none
Cn1c(=O)c2c(SCc3c(F)cccc3Cl)nc(CC(C)(C)C)nc2n(C)c1=O	AmpC no deterg 3.55µM
COc1ccc(-n2nc(C(=O)N3CCN(c4cccc(C(F)(F)F)c4)CC3)c3c4ccccc4n(C)c3c2=O)cc1Cl	none (no result: Giardia FBPA inh, AmpC no deterg)
COCCn1c(C)cc(O)c(C(c2ccc(C)cc2)N2CCCCC2)c1=O (stereo unspecified)	Sm TGR inh 8.9µM (no result: Giardia FBPA inh, AmpC no deterg)
O=C1CC(Sc2cccs2)C(=O)N1c1ccccc1 (stereo unspecified)	Sm TGR inh 6.31µM
CN1CCN(c2ccnc(-c3cccc(NS(C)(=O)=O)c3)n2)CC1	none (no result: AmpC inh detg, Sm TGR inh, AmpC no deterg)
CN1CC(=O)N(CC(=O)Nc2ccc(N(C)C)cc2)c2ccccc2C1=O	Sm TGR inh 50µM, Giardia FBPA inh inconclusive (no result: AmpC no deterg)
O=C(O)c1ccccc1SC1CC(=O)N(C2CCCCC2)C1=O (stereo unspecified)	AmpC inh detg inconclusive, Sm TGR inh 3.98µM
Cc1ccc(OC(=O)COc2ccccc2C)cc1	none
CCOC(=O)Nc1ccc2c(c1)N(C(=O)CCN(CC)CC)c1ccccc1S2=O (stereo unspecified)	Sm TGR inh 4.47µM
CN(C)C1=NC(=O)/C(=C/c2ccc(-c3ccc(S(N)(=O)=O)cc3)o2)S1	Sm TGR inh 32µM
CCCOc1ccc(N2C(=O)CC(N3CCN(S(=O)(=O)c4ccccc4)CC3)C2=O)cc1 (stereo unspecified)	none
CC(=O)c1ccc(OCC(=O)OCc2cc(-c3ccco3)on2)cc1	Sm TGR inh 50.1µM (no result: Giardia FBPA inh)
O=C(CN1CCN(c2cccc(Cl)c2)CC1)NC1CCCc2ccccc21 (stereo unspecified)	none
CCc1cccc(NC(=O)Cn2c(=O)n(CCc3ccc(OC)c(OC)c3)c(=O)c3ccccc32)c1	none (no result: Giardia FBPA inh, AmpC no deterg)
O=C(C1CC1)N1CCN(c2nc3c(F)cc(F)cc3s2)CC1	none (no result: Giardia FBPA inh, AmpC no deterg)
COc1cc(NC(=O)Cn2nnc(-c3ccccc3N)n2)cc(OC)c1	AmpC no deterg 20µM
COc1ccc(CNC(=O)Cn2cc3c(n2)CCCCC3)cc1	AmpC no deterg 7.1µM
COc1ccc(-c2ccc(SCC(=O)c3ccccc3)nn2)cc1OC	none
N#CC(C#N)=C1C=CC=CN1/C(=C\c1ccccc1)C(=O)c1cccs1	Sm TGR inh 0.28µM
CC(C)(C)OC(=O)C[C@@H]1C/C=C\C[C@@H](CC(=O)N[C@@H](CO)Cc2ccccc2)C(=O)N2CCC[C@@H]2COC1=O	none (no result: AmpC inh detg, Sm TGR inh, Giardia FBPA inh)
CCCOc1ccc(N2C(=O)CC(N(Cc3ccco3)C(=O)CC)C2=O)cc1 (stereo unspecified)	Sm TGR inh 14.1µM
CCOC(=O)CCCCC(=O)c1[nH]c(=O)[nH]c1CN1CCOCC1	none
O=C(NC1CCS(=O)(=O)C1)/C(=C\c1ccco1)NC(=O)c1ccccc1 (stereo unspecified)	Sm TGR inh 35.5µM
S=C(S)N1CCCC1	AmpC inh detg inconclusive, Giardia FBPA inh 13µM
CC1=C(c2ccc(C(C)C)cc2)S(=O)(=O)N=C1N1CCC(C(=O)NCc2ccc(C)o2)CC1	none (no result: Giardia FBPA inh, AmpC no deterg)
Cc1ccc(C2CC(c3cccc(Cl)c3)n3nc(N)nc3N2)cc1 (stereo unspecified)	AmpC inh detg inconclusive, AmpC no deterg 6.3µM
Cc1nc(N2CCOCC2)nc(Oc2ccccc2)c1[N+](=O)[O-]	Sm TGR inh 7.08µM
CCOP(=O)(OCC)/C(C#N)=C/c1ccc([N+](=O)[O-])cc1	none
N#Cc1c(-c2ccco2)c2c([nH]c1=S)CCCC2	Sm TGR inh 2.8µM, Giardia FBPA inh inconclusive
CCOc1ccc(/C=N/Nc2ccccc2)cc1	Sm TGR inh 25.1µM
Cc1ccc2c(c1)c1c3n2CCCN(Cc2ccccc2)C3CCC1 (stereo unspecified)	AmpC inh detg inconclusive
CN(C)Cc1cc(C(C)(C)C)c(O)c(C(C)(C)C)c1	Sm TGR inh 22µM
O=C(O)C1=C[C@H](c2cccs2)C[C@H](OCc2ccc(CO)cc2)O1	Sm TGR inh 35µM
Cc1ccc(NC(=S)N/N=C2/CCCCc3ccccc32)cc1	AmpC no deterg inconclusive
COc1ncc2ncc(=O)n(CCC#N)c2n1	none (no result: AmpC inh detg, Sm TGR inh, AmpC no deterg)
COc1cc(NC(=O)Cn2ccsc2=N)c(C)cc1[N+](=O)[O-]	none
CCOc1ccccc1CNC(=O)c1cnc2sc(N3CCOCC3)nn2c1=O	none (no result: Giardia FBPA inh, AmpC no deterg)

From PubChem
